Experimental data from PubChem BioAssay.
Measured potencies and affinities stand elsewhere. Activity calls are given as the source filed them. The limit is not given here; nearly all actives have IC50 up to about 0.91 µM.

The molecules below were run against Calcium-dependent protein kinase 4 (Plasmodium falciparum (isolate 3D7)) (UniProt Q8IBS5) (assay: PfCDPK4 kinase inhibitors, biochemical, TCAMS library (AID 1159588)). Details: recombinant PfCDPK4, Kinase-Glo ATP depletion luminescence.
Calcium-dependent protein kinase 4 (Plasmodium falciparum (isolate 3D7)), sequence (Q8IBS5 whole entry, looked up): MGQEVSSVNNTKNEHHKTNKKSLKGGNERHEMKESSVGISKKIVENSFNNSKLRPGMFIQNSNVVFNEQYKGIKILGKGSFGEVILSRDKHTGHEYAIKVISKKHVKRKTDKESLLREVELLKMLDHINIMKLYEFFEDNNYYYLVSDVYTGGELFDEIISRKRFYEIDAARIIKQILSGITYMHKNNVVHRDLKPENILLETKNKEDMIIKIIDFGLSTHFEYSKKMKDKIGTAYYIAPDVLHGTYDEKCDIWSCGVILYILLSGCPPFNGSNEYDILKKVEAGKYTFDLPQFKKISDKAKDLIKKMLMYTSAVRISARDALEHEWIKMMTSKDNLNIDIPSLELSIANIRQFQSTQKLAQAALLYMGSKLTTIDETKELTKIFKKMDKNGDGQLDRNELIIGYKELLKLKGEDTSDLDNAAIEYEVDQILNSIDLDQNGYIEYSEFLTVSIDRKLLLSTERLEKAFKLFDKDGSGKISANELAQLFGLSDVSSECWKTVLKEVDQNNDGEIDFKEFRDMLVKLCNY
With `O=C(Nc1ccc(-c2nc3ccccc3[nH]2)cc1)c1ccc(S(=O)(=O)N2CCc3ccccc32)cc1` the outcome was “inactive”. In the case of `CCCCNCc1ccc(-c2nc(CN(Cc3ccc(Cl)c(Cl)c3)S(=O)(=O)c3ccc(NC(C)=O)cc3)cs2)cc1`, the outcome is reported as “inactive”. For `CCCCCCCN1CC[C@@H](CCCc2ccnc3ccc(OCC4CCCNC4)cc23)[C@@H](CC)C1` (stereo not given in full), the outcome was “inactive”. `COc1ccc(NC(=O)NC2CCN(c3ccnc4cc(Cl)ccc34)C2)cc1` (stereo not given) was tested, and the outcome was “inactive”. For `CCOc1ccc2c(NN=Cc3cc(OC)c(OC)cc3OC)cc(C)nc2c1`, the outcome was “inactive”. For `CCc1cc(NC2CCN(C)CC2)nc(Nc2ccc(C)cc2)n1`, the outcome was “inactive”. With `O=C(CCC1CCCC1)N(Cc1ccc(-c2ccc(CNCCc3ccccc3)cc2)cc1)C1CCCNC1` (stereo not given) the outcome was “inactive”. For `Cc1cc(C(=O)Nc2ccc3c(c2)CCN3C2CCN(Cc3cc(F)cc(F)c3F)C2)no1` (stereo not given), the outcome was “inactive”. In the case of `CC(C)C(C(=O)Nc1ccc(S(=O)(=O)N(C)C)cc1)c1ccc(Cl)cc1` (stereo not given), the outcome is reported as “inactive”. With `CCCC1N=C(N)N=C(N)N1c1ccc(OC)cc1` (stereo not given) the outcome was “inactive”. `CSc1cccc(NC(=O)c2cc3ccccc3oc2=O)c1` was tested, and the outcome was “inactive”. With `CCc1c[nH]c2c(N3CCCCS3(=O)=O)cc(C(=O)N[C@@H](Cc3ccccc3)[C@H](O)CNCc3cccc(OC)c3)cc12` the outcome was “inactive”. For `CCn1c(-c2nonc2N)nc2c(C#CC(C)(C)O)ncc(OCCNCCc3ccc(OC)cc3)c21`, the outcome was “inactive”. `O=C(CCc1nc2c(cnn2-c2ccccc2)c(=O)[nH]1)NC1CCSc2ccccc21` (stereo not given) was tested, and the outcome was “inactive”. For `CCOC(=O)c1ccc(NC(=O)N(Cc2ccc(-c3cccc(CN4CCNCC4)c3)cc2)C2CCN(Cc3ccccc3)CC2)cc1`, the outcome was “inactive”. `COc1ccc(O)c(C(=O)c2cc(C(=O)NCCc3ccccc3)c(=O)n(CCc3ccccc3)c2)c1` was tested, and the outcome was “inactive”. In the case of `Cc1nn(CC(O)Cn2c3ccc(Br)cc3c3cc(Br)ccc32)c(C)c1Br` (stereo not given), the outcome is reported as “inactive”. `NC1CCN(c2nc(NCCCc3ccc(O)cc3)nc(NCc3cccc4ccccc34)n2)CC1` was tested, and the outcome was “inactive”. `Cn1nccc1C(=O)NCCNCc1cccc(-c2ccc(-c3nc4ccccc4[nH]3)s2)c1` was tested, and the outcome was “inactive”. In the case of `O=C(NC(Cc1ccccc1)C(=O)O)c1cc(=O)c2ccccc2o1` (stereo not given), the outcome is reported as “inactive”. In the case of `COc1cc(NC(=O)N2CCOC(CCN3CCC(c4ccccc4)CC3)(c3ccc(Cl)c(Cl)c3)C2)cc(OC)c1` (stereo not given), the outcome is reported as “inactive”. `CN(C)CCOc1ccc2c(c1)CN(C)CC2c1ccccc1` (stereo not given) was tested, and the outcome was “inactive”. With `CC(Cl)=CCc1c(C)[nH]c2c(ccc3ccccc32)c1=O` the outcome was “inactive”. With `COc1ccc2ncc(F)c(CCN3CC[C@@H](CNCc4nc5c(cc4C)SCC(=O)N5)C3)c2n1` the outcome was “inactive”. In the case of `CC1(C)[C@H]2CC[C@@H](CNc3nc(NCC(=O)Nc4ccc5ccccc5c4)nc(N4CCC(N5CCCC5)CC4)n3)[C@@H]1C2`, the outcome is reported as “inactive”. With `CCNc1cc(C(=O)N[C@@H](Cc2cccc(F)c2)[C@H](O)CNC(C)CCCC(C)C)cc(N2CCCCS2(=O)=O)c1` (stereo not given in full) the outcome was “inactive”. With `C[C@@H]1CN(C(c2cccc(O)c2)c2cccc(C(=O)N(C)c3cccc(F)c3)c2)[C@@H](C)CN1C(c1cccc(O)c1)c1cccc(C(=O)N(C)c2cccc(F)c2)c1` (stereo not given in full) the outcome was “inactive”. With `O=C(NCCCCCN1CCC(c2c[nH]c3ccccc23)C1)Nc1ccc(Cl)c(Cl)c1` (stereo not given) the outcome was “inactive”. `CC(Cc1ccc(OCCN2CCN(c3ccc(Cl)cc3)CC2)cc1)NCC(O)c1cccc(C(F)(F)F)c1` (stereo not given) was tested, and the outcome was “inactive”. For `COc1ccc2c(c1)ncn2-c1cc(OCc2ccncc2Br)c(C(N)=O)s1`, the outcome was “inactive”. In the case of `CC(C)N1CCN(CCCCNc2c3ccccc3nc3ccccc23)CC1`, the outcome is reported as “inactive”. With `N#Cc1ccc2c(c1)CCN(CCC1CCC(NC(=O)c3cc4ccc(Br)cc4[nH]3)CC1)C2` (stereo not given) the outcome was “inactive”. In the case of `COc1ccccc1CNc1nc(Nc2ccccc2C)nc2ccccc12`, the outcome is reported as “inactive”. In the case of `CNC(=O)NC1CCN(Cc2c(-c3cccs3)nc3ccccc3c2C(=O)N[C@@H](C)C2CCCCC2)CC1`, the outcome is reported as “inactive”. For `N#Cc1cccc(NC(=O)Nc2ccc(-c3csc(-c4nc5ccccc5[nH]4)c3)cc2)c1`, the outcome was “inactive”. `COc1ccc2nccc(N3CCC(NCCNCc4ccc5c(n4)NC(=O)CO5)C3)c2n1` (stereo not given) was tested, and the outcome was “inactive”. `Cn1c(NCc2cc(F)cc3c2OCOC3)nc2cc(Nc3ccnc(Nc4cccc(CS(C)(=O)=O)c4)n3)ccc21` was tested, and the outcome was “inactive”. `CC(=O)c1c[nH]c(C(=O)Nc2ccc(-c3cn4ccccc4n3)cc2)c1` was tested, and the outcome was “inactive”. In the case of `C=C1N(C)c2cc([N+](=O)[O-])c(N)cc2C1(C)C`, the outcome is reported as “inactive”. In the case of `CC(C)CCn1c(Sc2ccc(C#N)c([N+](=O)[O-])c2)nnc1-c1ccccc1Cl`, the outcome is reported as “inactive”.
